Entries with a potency or affinity are not part of this list.
Assays:
Klebsiella pneumoniae = conditions: Concentration 32 ug.mL-1;; ASSAY_TEST Inhibition of Bacterial Growth; detection method Absorption (OD600); MEDIA CAMHB; plate type 384well; NBS; CORNING #3640; time 18 hr
Candida albicans = conditions: Concentration 32 ug.mL-1; ASSAY_TEST Inhibition of Fungal Growth; detection method Absorption (OD530)
Cryptococcus neoformans = conditions: Concentration 32 ug.mL-1; ASSAY_TEST Inhibition of Fungal Growth; detection method Resazurin; Absorption (OD600-OD570); plate type 384well; NBS; CORNING #3640

SMILES | Inhibition (Klebsiella pneumoniae) [%] | Inhibition (Candida albicans) [%] | Inhibition (Cryptococcus neoformans) [%]
COc1ccc(CN(c2ccc(C(C)C)cc2)S(=O)(=O)c2cccn3cnnc23)cc1 | 7.8 | 1.9 | -7.62
COc1ccccc1NC(=O)Cn1nc2c(SC3CCCCC3)nccn2c1=O | -0.89 | 12.37 | -26.18
CCC(C)NC(=O)Cn1nc2n(Cc3cccs3)c(=O)c3sccc3n2c1=O (stereo not drawn) | 6.55 | 0.06 | -19.39
Cc1ccc(NC(=O)Cn2nc3ccc(SC(C)(C)C)nn3c2=O)c(C)c1 | 14.3 | 1.14 | -21.84
CSc1ccc(CNC(=O)Cn2nc3c(Oc4ccccc4)nccn3c2=O)cc1 | 13.75 | 0.62 | -8.38
O=C(CSc1nnc2c(=O)n(-c3ccccc3)ccn12)NCc1ccc(Cl)cc1 | 5.95 | -0.29 | -12.48
COC(=O)c1ccccc1NC(=O)Cn1nc2c(Oc3ccccc3C)nccn2c1=O | 8.93 | 0.12 | -8.78
CCc1nnc2ccc(S(=O)(=O)N(Cc3cccc(OC)c3)c3cccc(F)c3)cn12 | 10.63 | 2.06 | -7.44
COc1cccc(CN(c2ccc(F)c(F)c2)S(=O)(=O)c2ccc3nnc(C)n3c2)c1 | 7.43 | 1.78 | -8.55
COc1cccc(Cn2nc3ccc(-c4ccccc4)nn3c2=O)c1 | 7.25 | 2.39 | -3.25
O=c1n(Cc2cccc(C(F)(F)F)c2)nc2ccc(S(=O)(=O)N3CCCCC3)cn12 | 10.15 | 0.06 | -10.55
COc1ccccc1N1CCN(C(=O)Cn2nc3c(Sc4cccc(C)c4)nccn3c2=O)CC1 | -0.72 | 2.52 | -34.84
CCOc1ccc(-c2nc(CSc3nc4ccccc4n4c(C)nnc34)c(C)o2)cc1 | 11.43 | 1.94 | -16.17
CCCN(C)c1nccn2c(=O)n(CC(=O)Nc3ccc(Br)cc3)nc12 | 7.69 | 3.8 | -7.69
COc1cccc(-n2ccn3c(SCc4cccc(C)c4)nnc3c2=O)c1 | 11.77 | 3.62 | -12.18
O=C(Cn1nc2c(N3CCOCC3)nccn2c1=O)Nc1cccc(C(F)(F)F)c1 | 0.9 | 5.11 | -4.42
COc1cccc(Oc2nccn3c(=O)n(CC(=O)Nc4cc(F)ccc4F)nc23)c1 | 3.2 | 5.06 | -8.45
CCOc1ccccc1NC(=O)Cn1c(=O)c2nnc(C(C)C)n2c2ccccc21 | 4.41 | 1.06 | -2.8
COC(=O)c1ccccc1NC(=O)CSc1nc2ccccc2n2c(C(C)C)nnc12 | 12.98 | -0.8 | -7.61
COc1cccc(Oc2nccn3c(=O)n(CC(=O)NCc4ccccc4Cl)nc23)c1 | 18.21 | -2.46 | -9.66
Cc1ccc(C)c(NC(=O)Cn2nc3c(Sc4ccccc4)nccn3c2=O)c1 | 3.53 | 1.24 | -8.99

SMILES | Inhibition (Klebsiella pneumoniae) [%] | Inhibition (Candida albicans) [%] | Inhibition (Cryptococcus neoformans) [%]
COc1ccc(-n2ccn3c(-c4cccc([N+](=O)[O-])c4)nnc3c2=O)cc1 | 3.7 | 0.19 | -14.9
CCc1cccc(NC(=O)CSc2nnc3c(=O)n(-c4ccccc4)ccn23)c1 | 3.17 | 8.67 | -15.51
O=c1c2sccc2n2c(=O)n(Cc3cccc(Cl)c3)nc2n1CCc1ccccc1 | 11.95 | 1.58 | -33.74
CC(C)NC(=O)CSc1nnc2c(=O)n(Cc3ccc(F)cc3)ccn12 | 4.17 | 2.95 | -22.73
Cc1ccc(Sc2nccn3c(=O)n(CC(=O)Nc4ccccc4C)nc23)c(C)c1 | 6.75 | 4.26 | -25.74
CCc1nnc2c(SCC(=O)NCc3ccccc3Cl)nc3ccccc3n12 | 8.04 | 1.39 | -17.43
Cc1cc(C)cc(Nc2nc(C)cc3nn(CC(=O)Nc4ccc(F)cc4F)c(=O)n23)c1 | 15.5 | 32.59 | -6.19
CCOc1ccccc1NC(=O)Cn1nc2c3cc(-c4ccc(OC)cc4)nn3ccn2c1=O | 11.29 | 0.88 | -6.6
Cc1oc(-c2ccc(OC(C)C)cc2)nc1CSc1nc2ccccc2n2c(C(C)C)nnc12 | -1.3 | 23.86 | -18.35
CCCCc1ccc(NC(=O)Cn2nc3ccc(C(=O)Nc4ccc(OC)cc4)cn3c2=O)cc1 | -3.83 | 18.36 | -8.8
COC(=O)c1ccc(NC(=O)Cn2nc3c4sc(N5CCCC5)nc4ncn3c2=O)cc1 | -7.74 | 1.38 | -4.89
COc1ccc(C(=O)CSc2nnc3c(=O)n(-c4ccc(Br)cc4)ccn23)cc1 | 6.12 | 4.09 | -7.3
CC(C)CCNC(=O)CSc1nnc2c(=O)n(-c3ccc(F)cc3)ccn12 | 11.65 | 4.94 | -13.8
CC(C)c1nnc2c(=O)n(CC(=O)Nc3cccc(Br)c3)c3ccccc3n12 | 13.24 | 6.25 | -13.28
CCCNC(=O)Cn1nc2n(Cc3cccs3)c(=O)c3sccc3n2c1=O | 9.05 | -0.4 | -15.54
CCOC(=O)c1ccc(NC(=O)CSc2nnc3c4cc(-c5ccc(OC)cc5)nn4ccn23)cc1 | 14.8 | -1.16 | -22.98
O=C(Cn1nc2c(SCc3ccccc3)nccn2c1=O)NC1CCCC1 | 3.94 | 1.33 | -3.97
Cc1ccc(N(Cc2cccc(C)c2)S(=O)(=O)c2cccn3c(C)nnc23)cc1 | 5.17 | 4.46 | -6.62
Cc1ccc(C)c(Cn2nc3c(=O)n(-c4ccc(C)c(C)c4)ccn3c2=O)c1 | 6.6 | 1.95 | -10.52
CCCCOc1ccc(-c2cc3c4nnc(SCC(=O)Nc5cccc(C#N)c5)n4ccn3n2)cc1 | -0.44 | 7.68 | -23.71
CC(C)Cn1c(=O)c2sccc2n2c(=O)n(CC(=O)N3CCC(Cc4ccccc4)CC3)nc12 | -9.43 | 0.45 | -94.76

SMILES | Inhibition (Klebsiella pneumoniae) [%] | Inhibition (Candida albicans) [%] | Inhibition (Cryptococcus neoformans) [%]
Cc1ccc(NC(=O)Cn2nc3ccc(SC(C)C)nn3c2=O)c(C)c1 | 11.09 | 2.8 | -5.46
Cc1cccc(Sc2nccn3c(=O)n(CC(=O)Nc4ccc(Br)cc4C)nc23)c1 | 8.64 | 6.35 | -17.23
COc1cccc(-n2ccn3c(SCC#N)nnc3c2=O)c1 | 2.74 | 3.51 | -7.4
CCN(C(=O)Cn1nc2nc(Nc3ccc(F)cc3)ccn2c1=O)c1ccccc1 | 8.48 | 1.18 | -4.45
COc1ccccc1-n1ccn2c(SCC(=O)Nc3ccc4c(c3)OCO4)nnc2c1=O | 8.58 | 4.47 | -4.47
COc1ccc(C(=O)CSc2nnc3c(=O)n(-c4ccc(F)cc4)ccn23)cc1 | 10.95 | 4.42 | -10
CCOC(=O)c1cccc(NC(=O)Cn2nc3c(Oc4cccc(C)c4C)nccn3c2=O)c1 | -1.37 | -0.11 | -1.74
COc1ccc(N2CCN(C(=O)Cn3nc4c(Oc5ccc(C)cc5)nccn4c3=O)CC2)cc1 | 7.21 | 1.27 | -9.68
CCc1ccc(N(Cc2ccc(F)cc2)S(=O)(=O)c2cccn3c(C)nnc23)cc1 | -1.65 | 6.88 | -7.64
CC(C)CCn1c(=O)c2ccc(C(=O)NC3CCCC3)cc2n2c(=S)[nH]nc12 | -1.87 | 0.86 | -11.12
Cc1cc2nn(CC(=O)N3CCOCC3)c(=O)n2c(Nc2ccc(C)c(F)c2)n1 | 15.3 | 1.38 | -5.57
COc1ccc(CNC(=O)CSc2nnc3c4cc(-c5ccc(OC)cc5)nn4ccn23)cc1 | -0.91 | 1.93 | -6.67
Cc1cccc(N(Cc2ccccc2F)S(=O)(=O)c2ccc3nncn3c2)c1 | -1.12 | 0.03 | -7.87
Cc1ccc(-c2ccc3nn(Cc4nc(-c5ccc(OC(F)(F)F)cc5)no4)c(=O)n3n2)cc1 | -0.72 | 49.09 | -8.92
Cc1c(Cl)cccc1NC(=O)Cn1nc2c(N3CCOCC3)nc3ccccc3n2c1=O | 9.14 | 0.17 | -24
C=Cc1ccc(CN(c2ccc(F)c(F)c2)S(=O)(=O)c2cccn3cnnc23)cc1 | 8.42 | 2.5 | -8.63
COc1ccc(CNC(=O)Cn2nc3c(SCc4ccc(Cl)cc4)nccn3c2=O)cc1 | 2.51 | 1.91 | -11.5
COC(=O)c1ccccc1NC(=O)Cn1nc2c3cc(-c4ccc(Cl)cc4)nn3ccn2c1=O | 3.97 | 0.23 | -15.71
COc1ccc(N(Cc2cccc(F)c2)S(=O)(=O)c2ccc3nnc(C)n3c2)cc1 | 0.18 | 7.1 | -3.46
